S1P4 agonist = activates the human S1P4 receptor | O95977 | S1P4-expressing cell line, agonist reporter assay | activation, % at 4.98 µM | hit rate 0.35% among 220,000; in the data active = activation above about 11%;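 also: 0% = DMSO vehicle and 100% = reference agonist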
RAM network inh = inhibitors of the yeast RAM network. S. cerevisiae dse1pr::URA3 reporter, 5-FOA growth OD615, 2 d; analog-sensitive cbk1-as2 kinase mutant strain. inhibition, % at 50 µM. hit rate 1.8% among 190,000. AID 868;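 active = inhibition above a set limit, 3 SD over mean compound inhibition, cut at about 8.4% in these data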;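 also: 0% = DMSO-only wells with no growth and 100% = 10 µM 1-NA-PP1 full growth; inhibition rescues growth on 5-FOA so higher OD means more RAM inhibition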
S1P4 antag = antagonists of human S1P4 receptor | S1P4-expressing cells, antagonist mode, reporter read-out | hit rate 0.26% among 220,000 | inhibition, % at 4.98 µM; in the data active = inhibition above about 29%;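 also: 0% = wells stimulated with agonist and 100% = vehicle wells without agonist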
S1P3 antagonist = S1P3 (human) receptor antagonism | Q99500 | CHO S1P3 NFAT-BLA reporter, FRET fluorescence, antagonist mode | inhibition, % at 4.98 µM | hit rate 0.27% among 170,000 | AID 485;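 active = inhibition above the plate cutoff, the mean inhibition of test wells on that plate plus 3 SD, cut at about 28% in these data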;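 also: cells challenged with S1P at its EC80 of 0.8 µM; blue over green emission ratio from cleaved BLA substrate after 4 h stimulation; 0% = S1P-stimulated wells and 100% = unstimulated DMSO-only wells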
Target sequence (Q99500 whole entry, looked up): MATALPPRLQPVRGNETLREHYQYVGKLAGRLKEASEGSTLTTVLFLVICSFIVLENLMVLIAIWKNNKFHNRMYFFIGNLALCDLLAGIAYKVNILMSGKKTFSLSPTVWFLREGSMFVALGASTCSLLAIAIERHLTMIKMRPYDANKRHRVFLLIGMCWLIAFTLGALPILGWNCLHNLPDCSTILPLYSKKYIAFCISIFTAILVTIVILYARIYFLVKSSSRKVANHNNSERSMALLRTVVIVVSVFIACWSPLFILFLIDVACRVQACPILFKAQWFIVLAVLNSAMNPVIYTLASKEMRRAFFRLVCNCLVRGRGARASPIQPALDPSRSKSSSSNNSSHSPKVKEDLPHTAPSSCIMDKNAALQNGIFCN
KCC2 mod = modulates chloride dependent transport by human KCC2 | Q9H2X9 | KCC2 cells, thallium flux FluoZin-2 fluorescence | B-score of Tl+ flux slope (higher = more flux/activation; lower = inhibition) at 10 µM | hit rate 2.2% among 190,000 | AID 1456;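 active = thallium flux slope and its plate-corrected score both differing from the plate sample mean at a set confidence after two filtering rounds, in either direction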;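 also: slope of fluorescence scaled to starting intensity during 10 to 20 s after thallium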
ROMK primary = human ROMK K+ channel modulation, primary screen. Tet-inducible ROMK, thallium flux fluorescence; actives lie on both sides. AID 1918. hit rate 2% among 130,000. B-score at 10 µM. P48048;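 active = signal ratio slope over the read window, or its plate-corrected B-score, at least 3 SD from the plate mean, either direction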;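 also: B-score of the F/F0 ratio slope over 7 to 12 s after thallium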
Target sequence (P48048 whole entry, looked up): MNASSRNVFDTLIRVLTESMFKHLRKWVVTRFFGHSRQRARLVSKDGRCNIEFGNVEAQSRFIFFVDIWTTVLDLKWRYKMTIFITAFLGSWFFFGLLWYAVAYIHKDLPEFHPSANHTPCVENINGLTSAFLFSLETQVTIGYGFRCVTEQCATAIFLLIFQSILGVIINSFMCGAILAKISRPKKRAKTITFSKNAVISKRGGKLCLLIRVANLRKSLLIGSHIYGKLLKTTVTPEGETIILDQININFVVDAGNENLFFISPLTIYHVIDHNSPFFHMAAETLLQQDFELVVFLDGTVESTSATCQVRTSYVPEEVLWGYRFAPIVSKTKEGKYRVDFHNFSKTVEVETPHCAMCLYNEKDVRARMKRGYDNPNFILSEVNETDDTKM
KCC2 sec1 = confirmation of human KCC2 transport modulators. shares compounds with KCC2 mod. normalised thallium flux (F/F0 slope) at 10 µM. hit rate 15% among 3,700. HEK293-KCC2, thallium flux, FluoZin2 fluorescence; hits give high values;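 active = thallium flux slope above the same plate's solvent-only control mean plus 3 SD; inconclusive = the two replicate wells disagree; inactive = no significant difference from solvent-only control wells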
KCC2 bumet counter = bumetanide-insensitive thallium flux in KCC2 cells with ouabain, counter-screen. shares compounds with KCC2 mod. HEK293-KCC2 + bumetanide/ouabain, thallium flux FluoZin2; hits give high values. normalized thallium flux at 10 µM. hit rate 49% among 3,700;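 active = thallium entry rate above the same plate's blocked-transporter control wells by more than 3 SD; inconclusive = the two repeat wells disagree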;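 also: raw slope of fluorescence over initial fluorescence between 10 and 20 s after thallium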
KCC2 secondary2 = KCC2 (human) modulation, second secondary assay. shares compounds with KCC2 mod. HEK293-KCC2, thallium flux FluoZin2 fluorescence; actives lie on both sides; F/F0 rise rate, 10–20 s post-thallium. normalized thallium flux at 10 µM. hit rate 23% among 3,700;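 active = thallium flux slope more than 3 SD above or below the plate's solvent-only control mean, mostly below; inconclusive = the two repeat wells disagreed; inactive = no significant shift from solvent-only controls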;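 also: raw slope with 0.1% DMSO as baseline and bumetanide as block control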
HEK293 Tl flux = acts in parental HEK cells, KCC2 counter-screen; AID 1716; shares compounds with KCC2 mod; thallium flux rate (normalised fluorescence) at 10 µM; HEK293 parental cells, thallium flux FluoZin2, ouabain; baseline-ratio fluorescence slope, 10–20 s after thallium; hit rate 46% among 3,700;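 active = thallium flux rate significantly above the same plate's solvent-only control wells, beyond their mean plus 3 SD; inconclusive = the two replicate wells gave conflicting results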
KCC2 ouabain = modulates human KCC2 on retest with ouabain. shares compounds with KCC2 mod. HEK293-KCC2, thallium flux FluoZin2 fluorescence; bidirectional: low = inhibitor, high = activator. raw Tl+ flux slope (below DMSO = inhibition, above = activation) at 10 µM. hit rate 48% among 3,700. AID 1717;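 active = thallium flux slope beyond 3 SD from same-plate DMSO control mean in most replicates, usually higher, sometimes lower; inconclusive = repeat tests gave conflicting results; inactive = no significant difference from controls in most replicates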;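 also: slope of initial-normalized fluorescence between seconds 10 and 20 after thallium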
HEK counter2 = acts in parental HEK cells, second KCC2 counter-screen; AID 1718; HEK293 parental, thallium flux FluoZin-2 fluorescence slope; shares compounds with KCC2 mod; hit rate 33% among 3,700; thallium flux slope at 10 µM;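 active = thallium flux slope above the same plate's solvent-control mean plus 3 SD in both duplicate wells; inconclusive = duplicate wells that disagreed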;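 also: run without ouabain in cells lacking the KCC2 cotransporter; slope of fluorescence scaled to its starting value between 10 and 20 s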
* hit, by the source's call; ? = inconclusive; · = no result given. The list is not random: actives were taken first. Their share in the collection is about 5.1%.

SMILES	S1P4 agonist	RAM network inh	S1P4 antag	S1P3 antagonist	KCC2 mod	ROMK primary	KCC2 sec1	KCC2 bumet counter	KCC2 secondary2	HEK293 Tl flux	KCC2 ouabain	HEK counter2
CCC1CCCCN1C(=O)CSc1nnc(CNC(=O)c2cc(OC)c(OC)c(OC)c2)o1 (stereo unspecified)	0	-1	12	·	6.7*	0.17	0.0076	0.0046	0.032	0.0079	0.02	0.011
N#C/C(=C(O)\C=C\c1ccccc1)c1nc2ccccc2[nH]1	-1	·	10	17	6.6*	·	0.0058	0.0049	?	0.0076	0.019	0.01
CCOC(=O)Nc1cccc(Cl)c1C	-3	1	-15	-6	-0.41	·	·	·	·	·	·	·
COc1ccc(OC)c(-n2nnnc2SCC(=O)NCCc2ccccc2)c1	-3	2	-25	-15	·	0.015	0.0066	0.0051	?	0.0073	0.017	0.011
O=c1nc(SCc2ccccc2Cl)nc(-c2ccc(Cl)cc2)[nH]1	2	·	1	-14	67*	0.47	0.0091	0.0068	0.036	?	?	0.0094
COC(=O)C(C)Sc1snnc1-c1ccccc1 (stereo unspecified)	1	2	3	·	·	0.43	0.016	0.004	0.029	?	0.015	0.0095
CCCCn1c(=O)[nH]c(=O)c2c1nc(-c1ccc(C#N)cc1)n2C1CCCC1	-1	5	-14	20	-1.1	0.12	·	·	·	·	·	·
O=C(NNC(=S)NC(=O)c1ccccc1[N+](=O)[O-])c1ccc(Cl)cc1Cl	1	0	-15	-7	4.9*	-1.4	0.011	0.016*	0.031	0.014*	?	0.011
CCCCCCN(C(=O)CCl)c1ccccc1	-1	·	21	6	-1.3	-1.4	·	·	·	·	·	·
COC(=O)c1ccc2c(=O)n(-c3ccccc3)c(=S)[nH]c2c1	2	1	3	-12	11*	-0.056	0.018	0.022*	0.034	0.021*	0.025*	0.023*
Cc1cccc(NC(=O)N2CCC(NC(=O)c3ccco3)CC2)c1	0	2	-21	0	1.1	-0.056	·	·	·	·	·	·
CC(C)c1ccc(NC(=O)c2cnn(-c3ccccc3)c2NC(=O)c2ccco2)cc1	0	6	-20	-28	-3.7*	·	0.0069	?	0.026*	0.0073	?	0.011
CCOc1ccccc1NC(=O)C(OC(=O)C1CC1)c1ccccc1 (stereo unspecified)	2	·	11	-1	-0.16	·	·	·	·	·	·	·
COC(=O)C1=C(C)N(CCCC(=O)O)C(=O)NC1c1cc2c(cc1[N+](=O)[O-])OCO2 (stereo unspecified)	0	1	14	-9	3.7*	0.013	0.0068	?	0.028	0.0073	0.018	0.0098
CCOc1ccc(S(=O)(=O)NCCC(=O)OCC(=O)Nc2cc(C)on2)cc1	-2	·	9	-5	-0.25	·	·	·	·	·	·	·
Cc1ccnc(NS(=O)(=O)c2ccc(NS(=O)(=O)c3ccccc3)cc2)n1	-2	0	-16	·	-0.88	·	·	·	·	·	·	·
CCCCCC(=O)NC(=S)Nc1ccc(Cl)cn1	-1	3	-15	-9	8.3*	-0.21	0.0065	0.013*	0.035	0.016*	?	0.018*
CCCC1=NN(C(=O)Cc2ccc(OC)cc2)C(O)(C(F)(F)F)C1 (stereo unspecified)	0	-1	1	-9	0.88	·	·	·	·	·	·	·
COc1ccccc1NC(=S)N/N=C/c1cccc(C)c1	-1	2	5	-4	5.5*	·	0.011	0.016*	0.034	0.012*	0.026	0.011
Cc1ccc(NC(=O)CN2C(=O)NC(Cc3c[nH]c4ccccc34)C2=O)cc1S(=O)(=O)N1CCCCC1 (stereo unspecified)	0	3	10	-8	-0.033	0.53	·	·	·	·	·	·
O=C(CCSCCc1ccccn1)Nc1ccccn1	-1	0	-1	-2	1.2	·	·	·	·	·	·	·
O=C(Nc1nccs1)c1nc(-c2ccccc2)n(-c2ccccc2)n1	-3	3	-9	9	5.3*	·	0.012	0.023*	0.032	0.011*	0.023	0.011
C/C(=N\NC(=O)c1nc2ccccn2c1C)c1cc2ccccc2o1	4	1	-8	8	16*	0.11	0.0064	0.065*	0.047*	0.036*	0.05*	0.039*
S=C(Nc1ccccc1)Nc1ccccc1-n1cccc1	1	·	8	5	8.5*	·	0.014*	0.05*	0.039	0.017*	?	0.016*
S=c1[nH]nc(-c2ccco2)n1/N=C/C=C/c1ccco1	1	2	-9	-2	-0.11	-0.56	·	·	·	·	·	·
SMILES	S1P4 agonist	RAM network inh	S1P4 antag	S1P3 antagonist	KCC2 mod	ROMK primary	KCC2 sec1	KCC2 bumet counter	KCC2 secondary2	HEK293 Tl flux	KCC2 ouabain	HEK counter2
O=[N+]([O-])c1cccc(/C=N/n2c(COc3ccccc3)n[nH]c2=S)c1	1	7	-12	·	59*	-0.62	0.011	0.15*	0.031	0.019*	0.059*	0.012*
CC(C)N(C)S(=O)(=O)c1ccc(Cl)c(C(=O)O)c1	3	0	-9	-12	0.059	0.071	·	·	·	·	·	·
CCN(C(=S)NC(=O)CCc1ccccc1)c1ccccc1	2	-1	-16	-5	4.7*	0.99	?	0.051*	0.034	0.017*	0.042*	0.013*
O=C1c2ccccc2C(O)(c2ccccc2)N1c1ccncc1 (stereo unspecified)	0	·	-10	-1	0.29	·	·	·	·	·	·	·
Cc1onc(-c2c(F)cccc2Cl)c1C(=O)NCc1ccccn1	-1	0	6	12	-4.9*	·	?	?	?	0.0079	0.023	0.011
N#C/C(=C(/O)COc1ccccc1)c1nc2ccccc2s1	1	3	-4	-5	-5.4*	0.029	?	0.0046	0.022*	0.0077	0.017	0.01
Cc1nn(C)c(C(=O)N/N=C/c2ccc(C(F)(F)F)cc2)c1[N+](=O)[O-]	2	0	-2	0	-0.14	·	·	·	·	·	·	·
O=c1[nH]c(NNC(=S)NC2CCCCC2)nc2c1C1(CCCC1)Cc1ccccc1-2	0	·	13	11	-0.11	·	·	·	·	·	·	·
CCc1ccc(/C=N\NC(=O)c2ccc(Br)o2)s1	2	-1	-6	-5	6*	-0.00048	0.0094	0.022*	0.031	0.021*	0.023	0.012*
